Where “and” joins values, the source holds several entries; their conditions need not be identical. Equal values may be shown once. Records with an inconclusive call do not appear. A call without a number means that no potency is given here. Calls of active or inactive are those of the source. Calls come from the whole dose curve; as a rule, active = well fitted curve in the direction sought with a large enough effect in the repeat runs; inconclusive = weak or mixed curves; inactive = no such curve, though single readings can be large; an effect the other way counts as inactive or inconclusive.
Potency is the fitted concentration of half-maximal effect.

Nuclear receptor subfamily 1 group I member 3 (Homo sapiens), sequence (Q14994 whole entry, looked up): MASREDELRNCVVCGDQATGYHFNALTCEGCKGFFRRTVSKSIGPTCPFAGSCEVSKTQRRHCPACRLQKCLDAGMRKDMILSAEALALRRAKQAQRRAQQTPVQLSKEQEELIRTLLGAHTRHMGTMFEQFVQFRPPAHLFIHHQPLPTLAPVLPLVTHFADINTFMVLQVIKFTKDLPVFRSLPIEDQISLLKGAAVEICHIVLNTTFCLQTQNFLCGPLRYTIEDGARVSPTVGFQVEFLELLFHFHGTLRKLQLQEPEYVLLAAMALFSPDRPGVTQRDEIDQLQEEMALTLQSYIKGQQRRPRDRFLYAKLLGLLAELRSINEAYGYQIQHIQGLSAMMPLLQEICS

System in the first assay: not listed separately
Nature of the assay: qHTS assay to identify small molecule antagonists of the constitutive androstane receptor (CAR) signaling pathway - cell viability counter screen (AID 1224837). Note: nearly all actives have a fitted effect of over 45% in size. The settings on record: HepG2-CYP2B6-hCAR viability, CellTiter-Fluor, 23 h, co-treated with 50 nM CITCO; series mostly up to 92.4 µM. The essentials:
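Cytotoxicity counter-screen: CellTiter-Fluor fluorescence after 23 h compound exposure (15-point qHTS) in double-stable HepG2-CYP2B6-hCAR cells, with 50 nM CITCO added.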
Regarding `FC(Cl)(Cl)C(F)(Cl)Cl`, the Potency entry was “inactive”.

For `CCCCOC(=O)CCC(=O)OCCCC`, the Potency result is “inactive”.

With `CCCSP(=S)(OCC)Oc1ccc(SC)cc1` (stereo not drawn), the Potency result was “inactive”.

As for `C[C@@H]1C[C@@H]([C@H](O)CC2CC(=O)NC(=O)C2)C(=O)[C@@H](C)C1`, the Potency was 765 nM (active) and 611 nM (active).

Consider `O=C=NC1CCCCC1`, for which the Potency result is “inactive”.

For the compound `O=C(N[C@H]1CN2CCC1CC2)c1ccc2c(c1)OCCO2`, the Potency result is “inactive”.

As to `CCOP(=S)(S)OCC`, the Potency result was “inactive”.

As for `CCc1ccccc1N`, the Potency entry is “inactive”.

Turning to `CCCC[N+]1(C)[C@@H]2CC(OC(=O)[C@H](CO)c3ccccc3)C[C@H]1[C@@H]1O[C@@H]12` (stereo partly drawn), the Potency result was “inactive”.

As to `CCOC(=O)c1cncn1C(C)c1ccccc1` (stereo not drawn), the Potency entry was “inactive”.

`N#CC(C#N)=C(C#N)C#N`: the Potency result was “inactive”.

In the case of `COc1cc(C[C@@H](C)N)c(OC)cc1Br`, the Potency entry was “inactive”.

Take `CC(C)(C)N(NC(=O)c1ccc(Cl)cc1)C(=O)c1ccccc1`: the Potency is 8.58 µM (active).

As for `C#C[C@]1(O)CC[C@H]2[C@@H]3CCC4=CC(=O)CCC4=C3C=C[C@@]21CC`, the Potency result is “inactive”.

As for `O=C(N/N=C/c1ccc([N+](=O)[O-])o1)c1cc([N+](=O)[O-])cc([N+](=O)[O-])c1O`, the Potency is 10.6 µM (active).

For the compound `O=C(O)C(F)(F)C(F)(F)C(F)(F)C(F)(F)C(F)(F)F`, the Potency entry is “inactive”.

Take `ClCc1ccccc1Cl`: the Potency result was “inactive”.

With `CN(C1CCCCC1)C1CCCCC1`, the Potency entry is “inactive”.

As to `CCOc1cccc(C2(N3CCN(c4ccccc4)CC3)CCC(C)CC2)c1` (stereo not drawn), the Potency entry is “inactive”.

Another assay has as its target Nuclear receptor subfamily 1 group I member 3 (Homo sapiens) (UniProt Q14994). Put plainly: qHTS assay to identify small molecule antagonists of the constitutive androstane receptor (CAR) signaling pathway (AID 1224838).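 Note: HepG2 cells stably expressing hCAR with CYP2B6 luciferase reporter stimulated by CITCO; nearly all actives have a fitted effect of over 40% in size.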 The conditions noted are these: HepG2-CYP2B6-hCAR luciferase, CITCO-stimulated, 24 h; series mostly up to 92.4 µM. The essentials: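 Antagonism measured as luciferase signal (ONE-Glo, 30 min, room temperature) in CAR-stimulated cells: HepG2-CYP2B6-hCAR double-stable line exposed 24 hr at 37 C to compound in a 15-point series plus 50 nM CITCO.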
(qHTS replaces the single test concentration by a dilution series.)
With `FC(Cl)(Cl)C(F)(Cl)Cl`, the Potency result was “inactive”.

Regarding `CC(Oc1cccc(Cl)c1)C(=O)O` (stereo not drawn), the Potency result was “inactive”.

For the compound `CC(Cc1ccccc1)NCc1ccccc1Cl` (stereo not drawn), the Potency entry was “inactive”.

Regarding `CCCCOC(=O)CCC(=O)OCCCC`, the Potency result was “inactive”.

For the compound `CCSCc1ccccc1OC(=O)NC`, the Potency entry is “inactive”.

Regarding `CCCSP(=S)(OCC)Oc1ccc(SC)cc1` (stereo not drawn), the Potency entry was “inactive”.

As for `O=C=NC1CCCCC1`, the Potency entry is “inactive”.

`C1CS1`: the Potency entry was “inactive”.

As to `O=C(N[C@H]1CN2CCC1CC2)c1ccc2c(c1)OCCO2`, the Potency result was “inactive”.

In the case of `CCOP(=S)(S)OCC`, the Potency result is “inactive”.

In the case of `CCc1ccccc1N`, the Potency entry was “inactive”.

For the compound `COc1cc(CC#N)cc(OC)c1OC`, the Potency entry was “inactive”.

As to `C[C@H]1O[C@H](OC2[C@@H](O)[C@@H](O)C(O)[C@H](O)[C@H]2O)[C@@H](N)C[C@@H]1N=C(N)C(=O)O` (stereo partly drawn), the Potency entry was “inactive”.

In the case of `CCOC(=O)c1cncn1C(C)c1ccccc1` (stereo not drawn), the Potency result was “inactive”.

As to `CCCCCCCCCCCCCCCl`, the Potency entry is “inactive”.

Consider `CC(C)(C)c1ccc(CCOc2ncnc3ccccc23)cc1`, for which the Potency entry was “inactive”.

Consider `N#CC(C#N)=C(C#N)C#N`, for which the Potency result is “inactive”.

`CC1(C)CC(=O)CC(C)(C)N1[O]`: the Potency result is “inactive”.

For `CC(C)(C)N(NC(=O)c1ccc(Cl)cc1)C(=O)c1ccccc1`, the Potency entry was “inactive”.

For `COC(=O)Cc1ccccc1`, the Potency result was “inactive”.

As for `C#C[C@]1(O)CC[C@H]2[C@@H]3CCC4=CC(=O)CCC4=C3C=C[C@@]21CC`, the Potency result is “inactive”.

With `O=C(N/N=C/c1ccc([N+](=O)[O-])o1)c1cc([N+](=O)[O-])cc([N+](=O)[O-])c1O`, the Potency result is “inactive”.

Consider `CCC(C)(C)c1ccc(O)c(C(C)(C)CC)c1`, for which the Potency was 60.4 µM (active).

As for `O=C(Cc1ccccc1)c1ccccc1`, the Potency entry was “inactive”.

With `O=C(O)C(F)(F)C(F)(F)C(F)(F)C(F)(F)C(F)(F)F`, the Potency entry is “inactive”.

As for `CN1CC[C@]23c4c5ccc(O)c4O[C@H]2[C@@H](O)C=C[C@H]3[C@H]1C5`, the Potency entry was “inactive”.

On to `ClCc1ccccc1Cl`, for which the Potency result is “inactive”.

On to `CN(C1CCCCC1)C1CCCCC1`, for which the Potency entry was “inactive”.

Regarding `C=C(Cl)Cl`, the Potency result is “inactive”.

Take `N#CC(C#N)=Cc1ccc(O)c(O)c1`: the Potency entry was “inactive”.

Consider `CCOc1cccc(C2(N3CCN(c4ccccc4)CC3)CCC(C)CC2)c1` (stereo not drawn), for which the Potency entry was “inactive”.

For the next assay the target is unchanged. Put plainly: qHTS assay to identify small molecule agonists of the constitutive androstane receptor (CAR) signaling pathway (AID 1224839). Note: nearly all actives have a fitted effect of over 15% in size. The settings on record: HepG2 hCAR CYP2B6-luciferase, agonist mode, 24 h; series mostly up to 92.4 µM. The essentials:
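A 15-concentration quantitative screen uses HepG2 cells co-transfected stably with human CAR and CYP2B6-2.2kb reporter. Treatment lasts 24 h with 0.75 uM PK11195 final present; ONE-Glo luminescence is the signal.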
For the compound `FC(Cl)(Cl)C(F)(Cl)Cl`, the Potency entry was “inactive”.

Turning to `CC(Oc1cccc(Cl)c1)C(=O)O` (stereo not drawn), the Potency result is “inactive”.

Take `CC(Cc1ccccc1)NCc1ccccc1Cl` (stereo not drawn): the Potency was 26.6 µM (active).

For the compound `CCSCc1ccccc1OC(=O)NC`, the Potency is 27.3 µM (active).

For the compound `CCCSP(=S)(OCC)Oc1ccc(SC)cc1` (stereo not drawn), the Potency was 21.7 µM (active).

On to `C1CS1`, for which the Potency result is “inactive”.

For `O=C(N[C@H]1CN2CCC1CC2)c1ccc2c(c1)OCCO2`, the Potency result was “inactive”.

Regarding `CCOP(=S)(S)OCC`, the Potency result was “inactive”.

As for `CCc1ccccc1N`, the Potency entry is “inactive”.

In the case of `CCCC[N+]1(C)[C@@H]2CC(OC(=O)[C@H](CO)c3ccccc3)C[C@H]1[C@@H]1O[C@@H]12` (stereo partly drawn), the Potency result was “inactive”.

Regarding `COc1cc(CC#N)cc(OC)c1OC`, the Potency entry was “inactive”.

For the compound `C[C@H]1O[C@H](OC2[C@@H](O)[C@@H](O)C(O)[C@H](O)[C@H]2O)[C@@H](N)C[C@@H]1N=C(N)C(=O)O` (stereo partly drawn), the Potency result is “inactive”.

As for `CC1(C)CC(=O)CC(C)(C)N1[O]`, the Potency result is “inactive”.

As to `CC(C)(C)N(NC(=O)c1ccc(Cl)cc1)C(=O)c1ccccc1`, the Potency entry was “inactive”.

Turning to `COC(=O)Cc1ccccc1`, the Potency entry is “inactive”.

As for `O=C(N/N=C/c1ccc([N+](=O)[O-])o1)c1cc([N+](=O)[O-])cc([N+](=O)[O-])c1O`, the Potency was 15 µM (active).

`O=C(Cc1ccccc1)c1ccccc1`: the Potency is 54.5 µM (active).

In the case of `O=C(O)C(F)(F)C(F)(F)C(F)(F)C(F)(F)C(F)(F)F`, the Potency result is “inactive”.

As to `ClCc1ccccc1Cl`, the Potency entry was “inactive”.

For `CN(C1CCCCC1)C1CCCCC1`, the Potency result is “inactive”.

On to `C=C(Cl)Cl`, for which the Potency result is “inactive”.

Regarding `N#CC(C#N)=Cc1ccc(O)c(O)c1`, the Potency result is “inactive”.

In the case of `CCOc1cccc(C2(N3CCN(c4ccccc4)CC3)CCC(C)CC2)c1` (stereo not drawn), the Potency entry was “inactive”.

The record behind these values is PubChem BioAssay (Tox21).
